According to PubChem BioAssay (NCATS):
Results filed as inconclusive are left out. Entries that show only a call come without a potency. The source made the active and inactive calls. Calls come from the whole dose curve; as a rule, active = well fitted inhibition curve with a large enough effect; inconclusive = small, poorly fitted or top-dose-only effect; inactive = flat fitted curve, though single readings scatter.

tested on: C2A; assay: qHTS profiling for inhibitors of Plasmodium falciparum proliferation (AID 504749); note: nearly all actives have a fitted effect of over 60% in size; conditions: P. falciparum in erythrocytes, SYBR Green DNA, 72 h; series mostly up to 28.7 µM
Method in brief: (§1)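 Each compound contacts P. falciparum-infected red blood cells for 72 h at 37 C; lysis buffer (Tris, EDTA, saponin, Triton X, SYBR Green I) is added and fluorescence measured next morning; values normalized to controls.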

| Structure (SMILES) | Potency |
| --- | --- |
| Nc1ccc(S(=O)(=O)Nc2ccccc2)cc1 | inactive |
| CC(=O)NC(Cc1ccccc1)C(=O)O (stereo not drawn) | inactive |
| NS(=O)(=O)c1cc2c(cc1Cl)NC(CSCc1ccccc1)=NS2(=O)=O | inactive |
| CCCCCCCCCCCCCCCCCCOCC(O)CO (stereo not drawn) | inactive |
| O=C(O)c1ccccn1 | inactive |
| O=C(O)CC(O)C(=O)O (stereo not drawn) | inactive |
| CC1=C(CC(=O)O)c2cc(F)ccc2/C1=C\c1ccc(S(C)=O)cc1 (stereo not drawn) | inactive |
| COC(=O)C1=C(C)NC(C)=C(C(=O)OC)C1c1ccccc1[N+](=O)[O-] | inactive |
| O=C1O[C@H]([C@@H](O)CO)C(O)=C1O | inactive |

tested on: CP185; assay: as above; conditions: P. falciparum in erythrocytes, SYBR Green DNA, 72 h; series mostly up to 28.7 µM
Method in brief: as §1

| Structure (SMILES) | Potency |
| --- | --- |
| O=C1OC(OC(=O)c2cccnc2Nc2cccc(C(F)(F)F)c2)c2ccccc21 (stereo not drawn) | inactive |
| O=c1cc[nH]c(=S)[nH]1 | inactive |
| Nc1ncnc2c1ncn2[C@@H]1O[C@H](CO)[C@@H](O)[C@H]1O | inactive |
| O=c1cc[nH]c(=O)[nH]1 | inactive |
| CC(=O)Nc1ccc(/C=N/NC(N)=S)cc1 | inactive |
| CCn1cc(C(=O)O)c(=O)c2cnc(N3CCNCC3)nc21 | inactive |
| CC1(C)OC(=O)NC1=O | inactive |
| CC1=C(/C=C/C(C)=C/C=C/C(C)=C/C(=O)O)C(C)(C)CCC1 | inactive |
| COc1cc(C)c(Cc2cnc(N)nc2N)cc1OC | inactive |
| Oc1cccc(O)c1 | inactive |
| CC(=O)CCC(=O)O | inactive |
| O=C(O)c1ccccc1-c1ccc(C(F)(F)F)cc1 | inactive |
| O=C(O)CN1C(=O)c2cccc3cccc(c23)C1=O | inactive |
| Cc1ncc(COP(=O)(O)O)c(C=O)c1O | inactive |
| Cc1cc(O)cc2c1O[C@](C)(CCC[C@H](C)CCC[C@H](C)CCCC(C)C)CC2 | inactive |
| Cc1cc(C(C#N)c2ccc(Cl)cc2)c(Cl)cc1NC(=O)c1cc(I)cc(I)c1O (stereo not drawn) | inactive |

| Structure (SMILES) | Potency |
| --- | --- |
| CC(C)(C)C(=O)NCCCC(=O)O | inactive |
| Cc1ccc(C(C)C)cc2c(C)ccc1-2 | inactive |
| Nc1ccc(S(=O)(=O)Nc2nccs2)cc1 | inactive |
| NC(=O)NNc1ccccc1 | inactive |
| C[C@H]1O[C@@H](n2cc(F)c(=O)[nH]c2=O)[C@H](O)[C@@H]1O | inactive |
| COc1ccccc1O | inactive |
| Cc1cccc(Nc2cc(Cl)nc(SCC(=O)O)n2)c1C | inactive |
| Nc1ccc(S(=O)(=O)Nc2ccccc2)cc1 | inactive |
| CC(=O)NC(Cc1ccccc1)C(=O)O (stereo not drawn) | inactive |
| NS(=O)(=O)c1cc2c(cc1Cl)NC(CSCc1ccccc1)=NS2(=O)=O | inactive |
| CCCCCCCCCCCCCCCCCCOCC(O)CO (stereo not drawn) | inactive |
| O=C(O)c1ccccn1 | inactive |
| O=C(O)CC(O)C(=O)O (stereo not drawn) | inactive |
| CC1=C(CC(=O)O)c2cc(F)ccc2/C1=C\c1ccc(S(C)=O)cc1 (stereo not drawn) | inactive |
| COC(=O)C1=C(C)NC(C)=C(C(=O)OC)C1c1ccccc1[N+](=O)[O-] | inactive |
| O=C1O[C@H]([C@@H](O)CO)C(O)=C1O | inactive |

tested on: CP191; assay: as above; conditions: P. falciparum in erythrocytes, SYBR Green DNA, 72 h; series mostly up to 28.7 µM
Method in brief: as §1

| Structure (SMILES) | Potency |
| --- | --- |
| O=C1OC(OC(=O)c2cccnc2Nc2cccc(C(F)(F)F)c2)c2ccccc21 (stereo not drawn) | inactive |
| O=c1cc[nH]c(=S)[nH]1 | inactive |
| Nc1ncnc2c1ncn2[C@@H]1O[C@H](CO)[C@@H](O)[C@H]1O | inactive |
| O=c1cc[nH]c(=O)[nH]1 | inactive |
| CC(=O)Nc1ccc(/C=N/NC(N)=S)cc1 | inactive |
| CCn1cc(C(=O)O)c(=O)c2cnc(N3CCNCC3)nc21 | inactive |
| CC1(C)OC(=O)NC1=O | inactive |
| CC1=C(/C=C/C(C)=C/C=C/C(C)=C/C(=O)O)C(C)(C)CCC1 | inactive |
| COc1cc(C)c(Cc2cnc(N)nc2N)cc1OC | inactive |
| Oc1cccc(O)c1 | inactive |
| CC(=O)CCC(=O)O | inactive |
| O=C(O)c1ccccc1-c1ccc(C(F)(F)F)cc1 | inactive |
| O=C(O)CN1C(=O)c2cccc3cccc(c23)C1=O | inactive |
| Cc1ncc(COP(=O)(O)O)c(C=O)c1O | inactive |
| Cc1cc(O)cc2c1O[C@](C)(CCC[C@H](C)CCC[C@H](C)CCCC(C)C)CC2 | inactive |
| Cc1cc(C(C#N)c2ccc(Cl)cc2)c(Cl)cc1NC(=O)c1cc(I)cc(I)c1O (stereo not drawn) | inactive |

| Structure (SMILES) | Potency |
| --- | --- |
| CC(C)(C)C(=O)NCCCC(=O)O | inactive |
| Cc1ccc(C(C)C)cc2c(C)ccc1-2 | inactive |
| Nc1ccc(S(=O)(=O)Nc2nccs2)cc1 | inactive |
| NC(=O)NNc1ccccc1 | inactive |
| C[C@H]1O[C@@H](n2cc(F)c(=O)[nH]c2=O)[C@H](O)[C@@H]1O | inactive |
| COc1ccccc1O | inactive |
| Cc1cccc(Nc2cc(Cl)nc(SCC(=O)O)n2)c1C | inactive |
| Nc1ccc(S(=O)(=O)Nc2ccccc2)cc1 | inactive |
| CC(=O)NC(Cc1ccccc1)C(=O)O (stereo not drawn) | inactive |
| NS(=O)(=O)c1cc2c(cc1Cl)NC(CSCc1ccccc1)=NS2(=O)=O | inactive |
| CCCCCCCCCCCCCCCCCCOCC(O)CO (stereo not drawn) | inactive |
| O=C(O)c1ccccn1 | inactive |
| O=C(O)CC(O)C(=O)O (stereo not drawn) | inactive |
| CC1=C(CC(=O)O)c2cc(F)ccc2/C1=C\c1ccc(S(C)=O)cc1 (stereo not drawn) | inactive |
| COC(=O)C1=C(C)NC(C)=C(C(=O)OC)C1c1ccccc1[N+](=O)[O-] | inactive |
| O=C1O[C@H]([C@@H](O)CO)C(O)=C1O | inactive |
